Results from PubChem BioAssay (NCI).
The panel holds about 79,000 compounds, 15% with a hit somewhere; the sample as a whole holds those more often. The source made the active and inactive calls. Cut-off read from the data, not from the text of the source: active = growth inhibition above about 70%; inactive = the rest.

Columns and labels:
[1] = NCI Yeast Anticancer Drug Screen. Data for the rad50 strain (AID 155);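 note: 0% = growth of vehicle-only cultures of the same strain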; details: S. cerevisiae rad50 strain growth inhibition, stronger effect = higher value
Method in brief: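 Yeast carrying a defined DNA repair defect were exposed to test compounds, and growth was compared with vehicle-treated controls to give percent inhibition.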

[2] = NCI Yeast Anticancer Drug Screen. Data for the mec2-1 strain (AID 157); details: S. cerevisiae mec2-1 strain, stronger effect = higher value
Method in brief: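 Readout is yeast growth inhibition, normalised to vehicle-treated controls, in the mec2-1 strain exposed to compound.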

[3] = NCI Yeast Anticancer Drug Screen. Data for the sgs1 mgt1 strain (AID 161);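 note: 0% = growth of cultures given vehicle only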; details: S. cerevisiae sgs1 mgt1 strain, stronger effect = higher value
Method in brief: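 Yeast cells carrying a defined DNA-repair defect were exposed to test compounds. Growth inhibition was measured relative to vehicle-treated controls.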

[4] = NCI Yeast Anticancer Drug Screen. Data for the cln2 rad14 strain (AID 165);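 note: 0% = growth equal to vehicle treated cultures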; details: S. cerevisiae cln2 rad14 strain, stronger effect = higher value
Method in brief: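 Relative to vehicle controls, growth inhibition of compound-treated cln2 rad14 yeast was recorded.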

[5] = NCI Yeast Anticancer Drug Screen. Data for the bub3 strain (AID 167); details: S. cerevisiae bub3 mutant strain, stronger effect = higher value
Method in brief: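 Compounds were applied to a genetically altered yeast strain carrying a cell-cycle control defect. Growth inhibition was scored against vehicle-treated controls.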

[6] = NCI Yeast Anticancer Drug Screen. Data for the mlh1 rad18 strain (AID 175); details: S. cerevisiae mlh1 rad18 strain growth inhibition, stronger effect = higher value
Method in brief: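 Test agents were incubated with a yeast strain of defined genotype (DNA damage repair defect). Inhibition of growth was derived by comparison with vehicle-exposed cultures.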

[7] = at 5.0 µM (retest, dose inferred, filed as 0.5)
[8] = at 50.0 µM (retest, dose inferred, filed as 5.0)

Measured: growth inhibition

CN=C(N)N/N=C(\C)c1ccc2c(ccc3ccccc32)c1
active: [1]; [8] 98% | [1]; at 50.0 µM 89.2% | [2]; [8] 99% | [2]; at 50.0 µM 91.2% | [3]; [8] 99% | [3]; at 50.0 µM 90.8% | [4]; [8] 98% | [4]; at 50.0 µM 91.3% | [5]; [8] 99% | [5]; at 50.0 µM 88.3% | [6]; [8] 97% | [6]; at 50.0 µM 91.7%
inactive: [1]; [7] 11% | [2]; [7] 14% | [3]; [7] 13% | [4]; [7] -3% | [5]; [7] 33% | [6]; [7] 35%

Cc1cc(NC(=S)SCc2ccc(F)cc2)ccc1Br
inactive: [1]; [7] 49% | [2]; [7] 32% | [3]; [7] 58% | [4]; [7] 46% | [5]; [7] 56% | [6]; [7] 33%
active: [1]; [8] 99% | [1]; at 50.0 µM 90.7% | [2]; [8] 100% | [2]; at 50.0 µM 92.8% | [3]; [8] 100% | [3]; at 50.0 µM 91.8% | [4]; [8] 99% | [4]; at 50.0 µM 90.7% | [5]; [8] 100% | [5]; at 50.0 µM 92.3% | [6]; [8] 98% | [6]; at 50.0 µM 91.4%

CC1(C)C2CCC1(CS(=O)O)C(=O)C2.[Ag] (stereo unspecified)
active: [1]; [7] 99% | [1]; [8] 99% | [1]; at 50.0 µM 99.2% | [2]; [7] 100% | [2]; [8] 99% | [2]; at 50.0 µM 99.5% | [3]; [7] 100% | [3]; [8] 99% | [3]; at 50.0 µM 99.5% | [4]; [7] 99% | [4]; [8] 99% | [4]; at 50.0 µM 98.7% | [5]; [7] 99% | [5]; [8] 99% | [5]; at 50.0 µM 99.5% | [6]; [7] 100% | [6]; [8] 99% | [6]; at 50.0 µM 99.6%

CS(=O)(=O)OCCN(CCOS(C)(=O)=O)c1ccc(C=Nc2cccc(Br)c2)c(Cl)c1
inactive: [1]; [7] 1% | [1]; [8] 22% | [1]; at 50.0 µM 41.5% | [2]; [7] -3% | [2]; [8] 1% | [2]; at 50.0 µM -2.3% | [3]; [7] -3% | [3]; [8] 12% | [3]; at 50.0 µM 2.5% | [4]; [7] -4% | [4]; [8] -4% | [4]; at 50.0 µM -49.9% | [5]; [7] 0% | [5]; [8] 1% | [5]; at 50.0 µM 6.85% | [6]; [7] 5% | [6]; [8] 36% | [6]; at 50.0 µM 68.5%

C[n+]1c(-c2ccc(/C=N/Nc3n[nH]c(=S)n3/N=C/c3ccc(-c4cn5ccsc5[n+]4C)cc3)cc2)cn2ccsc21
inactive: [1]; [7] -14% | [2]; [7] -2% | [3]; [7] -4% | [4]; [7] -6% | [5]; [7] -29% | [6]; [7] -2%
active: [1]; [8] 97% | [1]; at 50.0 µM 97.9% | [2]; [8] 97% | [2]; at 50.0 µM 94.2% | [3]; [8] 96% | [3]; at 50.0 µM 95.3% | [4]; [8] 94% | [4]; at 50.0 µM 93.8% | [5]; [8] 98% | [5]; at 50.0 µM 96.5% | [6]; [8] 97% | [6]; at 50.0 µM 93.5%

N#CSCN1C(=O)C2CC=CCC2C1=O (stereo unspecified)
inactive: [1]; [7] 14% | [2]; [7] 2% | [3]; [7] 8% | [3]; at 50.0 µM 49.5% | [4]; [7] 9% | [4]; at 50.0 µM 49.5% | [5]; [7] 6% | [6]; [7] 11% | [6]; at 50.0 µM 50.4%
active: [1]; [8] 93% | [1]; at 50.0 µM 93% | [2]; [8] 95% | [2]; at 50.0 µM 97.1% | [3]; [8] 94% | [4]; [8] 94% | [5]; [8] 95% | [5]; at 50.0 µM 95.5% | [6]; [8] 96%

O=C(CCCN1CCC(C(O)c2ccc(F)cc2)CC1)c1ccc(F)cc1 (stereo unspecified)
inactive: [1]; [7] 37% | [2]; [7] 33% | [2]; at 50.0 µM 69.5% | [3]; [7] 47% | [4]; [7] 47% | [4]; at 50.0 µM 68% | [5]; [7] 53% | [6]; [7] 62% | [6]; at 50.0 µM 68.5%
active: [1]; [8] 86% | [1]; at 50.0 µM 71.5% | [2]; [8] 78% | [3]; [8] 95% | [3]; at 50.0 µM 79.8% | [4]; [8] 87% | [5]; [8] 97% | [5]; at 50.0 µM 75.8% | [6]; [8] 89%

CCCCCCCCCCCc1nnc(N)o1
active: [1]; [8] 91% | [1]; at 50.0 µM 96.7% | [2]; [8] 92% | [2]; at 50.0 µM 96.2% | [3]; [8] 89% | [3]; at 50.0 µM 95.2% | [4]; [8] 92% | [4]; at 50.0 µM 93.3% | [5]; [8] 99% | [5]; at 50.0 µM 95.1% | [6]; [8] 94% | [6]; at 50.0 µM 96.8%
inactive: [1]; [7] 28% | [2]; [7] 11% | [3]; [7] 1% | [4]; [7] 35% | [5]; [7] -10% | [6]; [7] 7%

C=CCOc1ccccc1C(=O)OC
inactive: [1]; [7] 3% | [1]; [8] 0% | [1]; at 50.0 µM -4.6% | [2]; [7] 6% | [2]; [8] -4% | [2]; at 50.0 µM 7.9% | [3]; [7] -1% | [3]; [8] -5% | [3]; at 50.0 µM 7.2% | [4]; [7] 5% | [4]; [8] -4% | [4]; at 50.0 µM 30.9% | [5]; [7] -3% | [5]; [8] -10% | [5]; at 50.0 µM -2.45% | [6]; [7] 3% | [6]; [8] -1% | [6]; at 50.0 µM 0.3%

CC(=O)c1c(O)ccc2nc3ccccc3nc12
inactive: [1]; [7] 11% | [2]; [7] 20% | [3]; [7] 14% | [4]; [7] 12% | [5]; [7] 22% | [6]; [7] 39%
active: [1]; [8] 87% | [1]; at 50.0 µM 94% | [2]; [8] 92% | [2]; at 50.0 µM 91.5% | [3]; [8] 89% | [3]; at 50.0 µM 82.6% | [4]; [8] 86% | [4]; at 50.0 µM 82.8% | [5]; [8] 85% | [5]; at 50.0 µM 92% | [6]; [8] 91% | [6]; at 50.0 µM 94.5%

NC(=S)C(=S)N/C=C/c1nc2ccccc2[nH]c1=O
inactive: [1]; [7] -19% | [2]; [7] -25% | [3]; [7] -13% | [4]; [7] -11% | [5]; [7] -7% | [6]; [7] -6%
active: [1]; [8] 98% | [1]; at 50.0 µM 89.8% | [2]; [8] 99% | [2]; at 50.0 µM 92.7% | [3]; [8] 97% | [3]; at 50.0 µM 91.7% | [4]; [8] 98% | [4]; at 50.0 µM 89.3% | [5]; [8] 99% | [5]; at 50.0 µM 90.7% | [6]; [8] 98% | [6]; at 50.0 µM 89.4%

O=C1OC(c2ccccc2)=N/C1=C\c1ccc(Oc2ccc(Cl)c(Cl)c2)cc1
inactive: [1]; [7] 8% | [1]; [8] 8% | [1]; at 50.0 µM 69.4% | [2]; [7] 14% | [2]; [8] 14% | [2]; at 50.0 µM 61.5% | [3]; [7] 0% | [3]; [8] 0% | [4]; [7] -2% | [4]; [8] -2% | [4]; at 50.0 µM 46% | [5]; [7] -1% | [5]; [8] -1% | [5]; at 50.0 µM 69.7% | [6]; [7] -4% | [6]; [8] -4% | [6]; at 50.0 µM 52.4%
active: [3]; at 50.0 µM 74.8%
